Reference: PubChem BioAssay (NCI)
The panel holds about 83,000 compounds, 20% with a hit somewhere; the sample as a whole holds those more often.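 Values shown are percent growth following 48 h exposure of cells in 96-well plates to a single concentration of compound; below 10 was considered active.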 A number with no mark means an inactive call. Active and inactive are the calls of the source.

Tested on: HL-60(TB) leukemia
Experiment: NCI-60 one-dose screen, 48 h (100 = growth as untreated, 0 = no growth, -100 = all killed)
Details: 10 µM unless noted

Row | Structure (SMILES) | growth
1 | COc1cc(OC)c2sc(-c3ccc(-n4cncc4-c4ccc(OC)c(N)c4)cc3)nc2c1 | 58.4%
2 | CCOC(=O)CNC(=O)C1(NC(=O)CNC(=O)OCc2ccccc2)CCCC1 | 87.5%
3 | CN(C)C1CN(C(=O)c2cc(-c3ccc4ncnc(N5CCc6cc(F)c(Cl)cc65)c4c3)cnc2N)C1 | -1.16% (active)
4 | NS(=O)(=O)c1ccc(NC2=C(Cl)C(=O)c3ccccc3C2=O)cc1 | 87.6%
5 | COc1cc(-c2nn(-c3cccc(NC(=O)c4cccc(C(F)(F)F)c4)c3)cc2-c2ccncc2)ccc1Cl | 1.93% (active)
6 | O=C1Nc2ccccc2/C1=N/N=C/c1ccc(OC2OC(CO)C(O)C(O)C2O)cc1 (stereo unspecified) | 101%
7 | Nc1cc(Cl)c(S(N)(=O)=O)cc1S(N)(=O)=O | 104%
8 | Cc1cnc(C(=O)Nc2nc3ccc(S(=O)(=O)Nc4ccc(C(C)(C)C)cc4)cc3[nH]2)cn1 | -18.2% (active)
9 | O=C(N/N=C/c1ccc2c(c1)OCO2)c1cnn2c1NC(c1ccccc1)C2 (stereo unspecified) | 56.3%
10 | COc1ccc(C2OCC(C)(C)CO2)cc1OC | 100%
11 | CC1OC(Oc2c(-c3ccc(O)c(O)c3)oc3cc(O)cc(O)c3c2=O)C(O)C(O)C1O (stereo unspecified) | 106%
12 | COCCOc1cc2ncnc(N3CCN(c4ncc(S(=O)(=O)N5CCCCC5)cn4)CC3)c2cc1OCCOC | 100%
13 | Fc1cccc(-c2nc(-c3c[nH]c4ncccc34)cs2)c1 | 97.2% [100 µM]
14 | COc1cccc(NC(=O)Cn2cc3c(=O)oc4ccccc4c3n2)c1 | 107%
15 | N#Cc1c(-c2ccccc2)cc(-c2ccccc2)n(CCCCCCC(=O)O)c1=O | 105%
16 | CCCCCCCCCCCCCCCCC(=O)O.CCCCCCCCCCCCCCCCCC(=O)O.CCCCCCCCCCCCCCCCCC(=O)O.CCCCCCCCCCCCCCCCCC(=O)O.CCCCCCCCCCCCCCCCCC(=O)O.CO[CH-]OC12COC1CC(O)C1(C)C(O)C(OC(C)O)C3=C(C)C(OC(=O)C(O)C([NH-])c4ccccc4)CC(O)(C(OC(=O)c4ccccc4)C21)C3(C)C.[Cu+].[Zn].[Zn].[Zn].[Zn].[Zn] (stereo unspecified) | -3.29% (active)
17 | CCOCC[P+](c1ccccc1)(c1ccccc1)c1ccccc1 | 11.7%
18 | CC(=O)OCCC(C)CCC=C(C)C (stereo unspecified) | 108%
19 | CCOC(=O)CC(=O)c1c(C)cc(C)cc1C | 90.8%
20 | Cc1ccc2c(-n3nc(C#N)c(C#N)c3N)cc(=O)[nH]c2c1 | 109%
21 | N#CCC1CCCC1 | 102%

Row | Structure (SMILES) | growth
22 | CCCCCCCCCCCCCCCCCC(=O)NCCNC(=O)CCCCCCCCCCCCCCCCC | 67.8%
23 | CCCCCN(CCCCC)CCCCCCCCN1CCCc2ccccc21 | -14.2% (active)
24 | Cc1ccc(-c2nn(C)c(=O)c3noc(-c4ccc(C)cc4)c23)cc1 | 29.3%
25 | O=C1NC(=O)C(=Cc2cn(Cc3cn(Cc4ccc(Cl)cc4Cl)nn3)c3ccccc23)C(=O)N1 | 73.8%
26 | O=C(COc1ccc(Cl)cc1Cl)Oc1coc(CSc2nc3ccccc3s2)cc1=O | 100%
27 | CC(=O)Nc1ccc2c(c1)Cc1c(F)cccc1-2 | 97.7%
28 | O=C(CCc1nnc2sc(-c3ccccc3)nn12)c1nc2ccccc2[nH]1 | 105%
29 | CC(C)=CCNc1ncnc2c1ncn2C1OC(COP(=O)(O)O)C(O)C1O (stereo unspecified) | -38.4% (active)
30 | c1ccc(C2Cc3ccccc3C2=NC2CCCCC2)cc1 (stereo unspecified) | 98.2%
31 | O=C1/C(=C/c2ccccc2)COc2ccc(O)cc21 | 33.9%
32 | O=Nc1ccc(NC(=O)Nc2ccc([N+](=O)[O-])cc2)cc1 | 89.8%
33 | CN1CCN(CCCN2c3ccccc3Sc3ccc(C(F)(F)F)cc32)CC1 | 83.8%
34 | CN1CCN(C(=S)S)CC1 | 111%
35 | CS/C(=C\c1ccc(C(=O)c2ccc(C)cc2)n1C)S(C)=O (stereo unspecified) | 53.6% [100 µM]
36 | O=[N+]([O-])c1ccc(Oc2cc(Cl)c(Cl)cc2Cl)c(C(F)(F)F)c1 | 104%
37 | CN1CCN(CCC(=O)Nc2cccc(-n3cc(-c4ccncc4)c(-c4ccc(Cl)c(O)c4)n3)c2)CC1 | 5.71% (active)
38 | O=C(O)c1ccnc(Br)c1 | 96.5%
39 | COc1ccc(/C=C2\C=C(c3ccccc3)N(CCc3ccccc3)C2=O)cc1OC | 19.6%
40 | O=C(Nc1ccc(Cl)cc1)c1cc2c(cc1O)[nH]c1ccccc12 | -24.5% (active)
41 | COc1ccc(C(=O)c2cc(C)c(OC)c(C)c2)c(OC)c1NC(C)=O | -26.3% (active)
42 | CCNCCNc1cc(-c2ccc(C(F)(F)F)cc2)c(C#N)c2nc3ccccc3n12 | -65.9% (active)

Row | Structure (SMILES) | growth
43 | O=C(CSc1nnc(Cc2ccccc2Nc2c(Cl)cccc2Cl)n1-c1ccccc1)N1N=C(c2ccc3ccccc3c2)CC1c1ccc(Cl)cc1 (stereo unspecified) | 98%
44 | CN1C[C@@H](c2ccc(Cl)cc2)[C@]2(NC(=S)N(c3ccc(F)c(Cl)c3)C2=O)[C@@]12C(=O)NC1C=CC(Cl)=C[C@H]12 (stereo partly specified) | -17.9% (active)
45 | CN(Cc1ccccc1)c1ccc(SC#N)cc1 | 17.5%
46 | CSc1ccc(OC(C)=O)cc1C | 97.7%
47 | O=C(CN1CCOCC1)Nc1ccc2ncnc(Nc3ccc(Oc4cccc(C(F)(F)F)c4)c(Cl)c3)c2c1 | 70.1%
48 | O=C1C=C(Nc2cccc(Br)c2)c2ccccc2C1=O | 71.8%
49 | CC1(C)Cc2c(Br)c(Br)c(Br)c(OCC(O)CN3CCN(c4ccccn4)CC3)c2O1 (stereo unspecified) | 61.1%
50 | Cc1cc2nc3c(=O)[nH]c(=O)nc-3n(CC=O)c2cc1C | -55.8% (active)
51 | COC(=O)c1cc(-c2ccc(OC)c(OC)c2)[nH]c1N/N=C/c1c(Cl)cccc1Cl | 3.48% (active)
52 | c1ccc(CN2COc3c(ccc4c3OCN(Cc3ccccc3)C4)C2)cc1 | -19% (active)
53 | COc1ccc(/C=C\c2cc(OC)c(OC)c(OC)c2)cc1OC(=O)c1cccc(Cn2cc(CCOC(=O)c3cccc(Cn4nnc5c4C(=O)c4ccccc4C5=O)c3)nn2)c1 | -21.9% (active)
54 | Cc1onc(-c2c(F)cccc2Cl)c1-c1ncc(-c2ccc(Br)cc2)o1 | 37.5%
55 | CC(=O)OC[C@H]1OC(Sc2sc(C(=O)c3ccc(Cl)cc3)c(N)c2-c2nc3ccccc3s2)[C@H](OC(C)=O)[C@@H](OC(C)=O)[C@@H]1OC(C)=O (stereo partly specified) | 108%
56 | CC1=C[C@H]2c3c(c(O)c(O)c4oc5ccccc5c(=O)c34)[C@H](c3cc(O)c(O)c4oc5ccccc5c(=O)c34)[C@H]2C(C)(C)C1 | -23% (active)
57 | Cc1ccc(-c2nc3nc(-c4ccccc4)nc(N4CCCNCC4)c3o2)cc1 | -69.8% (active)
58 | c1ccc(C2CC(c3cccc(Nc4ccncc4)c3)=NN2c2ccccc2)cc1 (stereo unspecified) | -8.94% (active)
59 | Nc1n[nH]c(=S)n1-c1ccc(Cl)cc1 | 82.6%
60 | COc1cc(/C=C/c2nnc(-c3cc(-c4ccccc4)n[nH]3)o2)cc(OC)c1OC | 75.1%
61 | Nc1c(Br)cc(O)c2c1C(=O)c1ccccc1C2=O | 41.9%
62 | CC(=O)Oc1cc(OC(C)=O)c2ccccc2c1OC(C)=O | 23.3%
63 | COc1ccc2c(c1)c(-c1nc(-c3cn(C)c4ccncc34)cs1)cn2C | 81.7%

Row | Structure (SMILES) | growth
64 | CN(/C(N)=N/N=C/c1c2ccccc2cc2ccccc12)C1CCCCC1 | 35.4%
65 | CC(C)(C)OC(=O)N1CCN(CCn2cc(C(F)(F)F)c3c(Cl)ncnc32)CC1 | 16.4%
66 | C[C@@H]1C(=O)N(C[C@H](Cc2ccccc2)NC(=O)OCc2ccccc2)[C@]1(Cc1ccccc1)C(=O)OCc1ccccc1 | 37.4%
67 | CN(C)Cc1ccc(O)c(C(=O)O)c1 | 107%
68 | FC(F)(F)c1cccc(Nc2nc(-c3ccccc3)nc3ncccc23)c1 | -57.8% (active)
69 | COc1ccc(-c2nnc(SCC(=O)NC3=NN=C(c4ccccc4)CS3)o2)cc1 | 90.9%
70 | COC(=O)[C@]12CC[C@@H](C)[C@H](C)[C@@H]1C1=CC[C@@H]3[C@@]4(C)C(C=O)=C[C@@](C)(COC(=O)/C=C/c5ccccc5)[C@@H]4[C@H](O)C[C@@]3(C)[C@]1(C)CC2 | -13% (active)
71 | O=C1CCC(C(=O)N/N=C/c2ccc([N+](=O)[O-])cc2)N1 (stereo unspecified) | 96.7%
72 | Cc1ccc(S(=O)(=O)NCCN2c3nc4ccccc4cc3Sc3cc4ccccc4nc32)cc1 | 94.4%
73 | O=C(NO)c1ccc(Cn2c(=O)n(-c3ccccc3F)c(=O)c3ccccc32)cc1 | -1.46% (active)
74 | O=c1[nH]c2ccccc2cc1-c1nc2ccncc2[nH]1 | 25.9%
75 | Cc1nn(-c2ccc(-c3ccc(OC(F)(F)F)cc3)cc2)c2nc(-c3ccccc3)nc(N)c12 | 100%
76 | O=C1/C=C/[C@@H](O)[C@@H]2C[C@@H](O)C[C@H]2/C=C/CCC[C@H](CCc2ccc(C(F)(F)F)cc2)O1 | -10.1% (active)
77 | Nc1nc(Nc2ccccc2)c2ncn(Cc3ccc4c(c3)OCO4)c2n1 | 25.1%
78 | N#CCCOc1ccccc1 | 88.7%
79 | CC1(c2ccccc2)NC(=O)N(NC(=O)CSc2nc(-c3cccs3)nc3ccccc23)C1=O (stereo unspecified) | 91.6%
80 | O=C(Nc1nc(-c2ccccc2)cc(-c2ccc(Cl)cc2)n1)c1ccncc1 | 110%
81 | CCCCCCCCCCCCC[C@H](O)C[C@H](O)[C@H](C)N | 54.8% [1.25 µM]
